# Measured values published in ChEMBL document CHEMBL1157539, “Thousands of chemical starting points for antimalarial lead identification” (Nature, 2010).
# Experiments:
# Assay type in all cases: functional
# Plasmodium falciparum [1] = test: GSK_TCMDC: Inhibition of Plasmodium falciparum 3D7 in whole red blood cells, using parasite LDH activity as an index of growth. Test compounds present at 2uM
# Plasmodium falciparum [2] = test: GSK_TCMDC: Inhibition of Plasmodium falciparum Dd2 in whole red blood cells, using parasite LDH activity as an index of growth. Test compounds present at 2uM
# HepG2 = test: GSK_TCMDC: Percent inhibition of human HepG2 cell line. Test compounds present at 10uM.
SMILES,Inhibition (Plasmodium falciparum [1]),Inhibition (Plasmodium falciparum [2]),Inhibition (HepG2)
CS(=O)(=O)NCCCNCc1ccc(-c2ccc(-c3nc4cc(C(F)(F)F)ccc4[nH]3)cc2)cc1.O=C(O)C(F)(F)F,100%,83%,25%
CCOC(=O)c1c(CSc2ccccc2)oc2cc(CN(C)C)c(O)c(Cl)c12,99%,70%,12%
O=C(Nc1ccccc1O)c1ccc(Oc2cccc(C(=O)Nc3ccccc3O)c2)cc1,97%,70%,33%
Cn1cc(CCNc2ccnc(NCCc3coc4ccccc34)n2)c2ccccc21,87%,28%,26%
Cl.NC1=NC2(CCCC2)C(c2ccc(Cl)c(Cl)c2)C(N)=N1 (stereo not drawn),92%,3%,7%
COc1ccc(CNC2CCN(C)CC2)cc1-c1ccc(S(=O)(=O)NCCN2CCCC2)s1.O=C(O)C(F)(F)F,90%,1%,2%
CC(C)[C@H](NC(=O)c1ccc(O)c(-c2ccc(Cl)c(Cl)c2)c1)C(=O)NCCN1CCOCC1,95%,44%,0%
CCN(CCCN1CCCCC1)c1cc(C)nc(Nc2ccc(C)c(F)c2)n1.O=C(O)C(F)(F)F,100%,92%,20%
O=[N+]([O-])c1cccc(NC(=S)N2CCCN(Cc3ccc(F)cc3F)CC2)c1,99%,98%,5%
O=C(/C=C/c1ccc(Cl)c(Cl)c1)NCCCCCN1CCC(c2c[nH]c3cc(O)ccc23)CC1,100%,2%,32%
COc1cc2nc(NCCCOC(C)C)n3nc(-c4ccccc4)nc3c2cc1OC,94%,97%,0%
O=C(NCC1CCC(CNCCCc2ccccc2)CC1)c1cc(Cl)cc(Cl)c1 (stereo not drawn),89%,13%,58%
O=C(Nc1ccc(-c2nc3ccccc3[nH]2)cc1)c1ccc(Cl)s1,99%,34%,16%
O=C(Nc1ccc(OC2CCN(Cc3ccsc3)CC2)c(Cl)c1)c1ccco1.O=C(O)C(F)(F)F,87%,85%,7%
COc1c(C)[nH]c(C)c(-c2ccc(Oc3cccc(C(F)(F)F)c3)cc2)c1=O,98%,96%,40%
CC(C)(C)OC(=O)NCc1ccc(Nc2nnc(-c3ccc(OCC(=O)NC[C@@H]4CC[C@H]5C[C@@H]4C5(C)C)c([N+](=O)[O-])c3)o2)cc1,94%,52%,29%
